Test results published in PubChem BioAssay (Tox21).
Values without a mark were called inactive. Inconclusive results are not listed. Entries that show only a call come without a potency. Active and inactive are the calls of the source. Calls come from the whole dose curve; as a rule, active = well fitted curve in the direction sought with a large enough effect in the repeat runs; inconclusive = weak or mixed curves; inactive = no such curve, though single readings can be large; an effect the other way counts as inactive or inconclusive.

Legend:
[1] = Human pregnane X receptor (PXR) small molecule agonists, qHTS cell viability counter screen (AID 1346977); note: nearly all actives have a fitted effect of over 50% in size; note: potency is the fitted concentration of half-maximal effect
In short: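 Tox21 qHTS format; PXR-Luc HepG2, 2,000/well, charcoal-stripped FBS 5%. Cpd exposure 24hr. Read: CellTiter-Fluor fluorescence, multiplexed with luciferase.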

[2] = Caspase-3/7 induction in HepG2 cells by small molecules, qHTS assay (AID 1346978); note: nearly all actives have a fitted effect of over 15% in size; note: potency is the fitted concentration of half-maximal effect
In short: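 Wild-type HepG2 cells, 2,000/well, settled 5 hr at 37 C and 5% CO2, then compound-treated for 17 hr; caspase-3/7 activity read by luminescent Caspase-Glo 3/7 after 30 min at room temperature.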

[3] = Caspase-3/7 induction in CHO-K1 cells by small molecules, qHTS cell viability counter screen (AID 1346979); note: nearly all actives have a fitted effect of over 35% in size; note: potency is the fitted concentration of half-maximal effect
In short: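 CellTiter-Fluor viability check, qHTS format: wild-type CHO-K1, 16hr compound treatment, 1hr reagent incubation, fluorescence read.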

[4] = Caspase-3/7 induction in CHO-K1 cells by small molecules, qHTS assay (AID 1346980); note: nearly all actives have a fitted effect of over 15% in size; note: potency is the fitted concentration of half-maximal effect
In short: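 Wild-type CHO-K1 cells exposed to compounds for 17hr at 37 C, 5% CO2. Caspase-3/7 activity then measured by Caspase-Glo 3/7 luminescence after 30min at room temperature.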

[5] = Caspase-3/7 induction in HepG2 cells by small molecules, qHTS cell viability counter screen (AID 1346981); note: nearly all actives have a fitted effect of over 30% in size; note: potency is the fitted concentration of half-maximal effect
In short: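 Cell viability is measured as a cytotoxicity counter screen alongside the Caspase-Glo 3/7 readout in identical wells. Wild-type HepG2 cells are treated with test compounds for 16 hr at 37 C before CellTiter-Fluor addition and a 1-hr incubation.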

[6] = target: Nuclear receptor subfamily 1 group I member 2 (Homo sapiens) (UniProt O75469); test: Human pregnane X receptor (PXR) small molecule agonists, qHTS assay (AID 1346982); note: nearly all actives have a fitted effect of over 35% in size; note: potency is the fitted concentration of half-maximal effect
In short: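 Cells: HepG2 stably carrying PXR-Luc. Medium held 5% charcoal-stripped FBS. Compounds in DMSO added after 5 hr plating, incubated 24 hr, then luminescence quantified with ONE-Glo.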

[7] = target: Cytochrome P450 2D6 (Homo sapiens) (UniProt P10635); test: Cytochrome P450 Family 2 Subfamily D Member 6 (CYP2D6) small molecule antagonists: luciferase reporter qHTS assay (AID 1671196); note: nearly all actives have a fitted effect of over 50% in size; note: potency is the fitted concentration of half-maximal effect
In short: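 Enzyme and proluciferin substrate were first combined with test chemical for 10 min at room temperature. Adding NADPH regeneration solution started a 1 h reaction, stopped with luciferin detection reagent and read by luminescence 20 min later.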

[8] = target: Cytochrome P450 2C19 (Homo sapiens) (UniProt P33261); test: Cytochrome P450 Family 2 Subfamily C Member 19 (CYP2C19) small molecule antagonists: luciferase reporter qHTS assay (AID 1671197); note: nearly all actives have a fitted effect of over 65% in size; note: potency is the fitted concentration of half-maximal effect
In short: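 CYP2C19 P450-Glo, 1536-well qHTS. Cpd + enzyme/proluciferin substrate 10 min RT; + NADPH regen, 37C 1 h; stop with luciferin detection reagent, 20 min RT, luminescence (RLU). Pos ctrl ketoconazole.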

[9] = target: Cytochrome P450 2C9 (Homo sapiens) (UniProt P11712); test: Cytochrome P450 Family 2 Subfamily C Member 9 (CYP2C9) small molecule antagonists: luciferase reporter qHTS assay (AID 1671198); note: nearly all actives have a fitted effect of over 50% in size; note: potency is the fitted concentration of half-maximal effect
In short: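 P450-Glo proluciferin substrate with CYP2C9 enzyme; 10 min RT preincubation, then NADPH regeneration 1 h at 37C; luciferin detection reagent 20 min RT, luminescence in relative luminescence units.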

[10] = target: Cytochrome P450 1A2 (Homo sapiens) (UniProt P05177); test: Cytochrome P450 Family 1 Subfamily A Member 2 (CYP1A2) small molecule antagonists: luciferase reporter qHTS assay (AID 1671199); note: nearly all actives have a fitted effect of over 50% in size; note: potency is the fitted concentration of half-maximal effect
In short: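 Compounds were incubated with CYP1A2 and a luminogenic proluciferin substrate for 10 min at room temperature before the reaction was started with NADPH regeneration solution. After 1 h, detection reagent was added and light output, proportional to CYP activity, was recorded.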

[11] = target: Cytochrome P450 3A4 (Homo sapiens) (UniProt P08684); test: Cytochrome P450 Family 3 Subfamily A Member 4 (CYP3A4) small molecule antagonists: luciferase reporter qHTS assay (AID 1671201); note: nearly all actives have a fitted effect of over 50% in size; note: potency is the fitted concentration of half-maximal effect
In short: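 Proluciferin-to-luciferin conversion by CYP3A4, NADPH-regenerated, 1 h RT; luminescence read as RLU. Ketoconazole as control.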

[12] = target: Voltage-gated inwardly rectifying potassium channel KCNH2 (Homo sapiens) (UniProt Q12809); test: Human Ether-a-go-go-Related Gene (hERG) channel small molecule antagonists: fluorescence cell-based qHTS assay (AID 1671200); note: nearly all actives have a fitted effect of over 50% in size; note: potency is the fitted concentration of half-maximal effect
In short: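 Kinetic two-minute fluorescence traces, sampled at 1 s, were collected following thallium stimulus of U2OS cells (1000 per well) that had been cultured overnight at 37 C and loaded with FluxOR II.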

[13] = target: Nuclear receptor subfamily 1 group I member 2 (Rattus norvegicus) (UniProt Q9R1A7); test: Rat pregnane X receptor (rPXR) activation by small molecules, qHTS assay (AID 1346983); details: rPXR luciferase reporter cells, One-Glo luminescence, 24 h; max activation: stronger effect = higher value; note: nearly all actives have a fitted effect of over 20% in size
In short: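 Cell-based rPXR activation assay: rPXR cells, 2,000 per well, rested 5hr at 37 C, then exposed to compounds in DMSO for 24 hr at 37 C. Luciferase activity read by One-Glo luminescence after 30 min at room temperature.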

[14] = target: Nuclear receptor subfamily 1 group I member 2 (Homo sapiens) (UniProt O75469); test: CYP3A4 induction through human pregnane X receptor (PXR) by small molecules, qHTS assay (AID 1346984); note: nearly all actives have a fitted effect of over 40% in size
In short: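 Quantitative HTS in DPX-2 cells, i.e. HepG2 transfected with PXR response element and CYP3A4-promoter luciferase. Compounds in DMSO incubated 24hr at 37C; then P450-Glo CYP3A4 substrate, 3uM final, 3hr; One-Glo luminescence.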

[15] = target: Nuclear receptor subfamily 1 group I member 2 (Homo sapiens) (UniProt O75469); test: Human pregnane X receptor (PXR) activation by small molecules, qHTS assay (AID 1346985); note: nearly all actives have a fitted effect of over 40% in size
In short: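 DPX-2 cells (HepG2 co-transfected with a PXR response element and a CYP3A4-promoter luciferase construct) were seeded at 2,000 per well, rested 5 hr at 37C, then exposed to DMSO-dissolved compounds for 24 hr. Activation was read as luciferase luminescence.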

Chain of Cytochrome P450 2C19 (Homo sapiens) (P33261 whole entry, looked up): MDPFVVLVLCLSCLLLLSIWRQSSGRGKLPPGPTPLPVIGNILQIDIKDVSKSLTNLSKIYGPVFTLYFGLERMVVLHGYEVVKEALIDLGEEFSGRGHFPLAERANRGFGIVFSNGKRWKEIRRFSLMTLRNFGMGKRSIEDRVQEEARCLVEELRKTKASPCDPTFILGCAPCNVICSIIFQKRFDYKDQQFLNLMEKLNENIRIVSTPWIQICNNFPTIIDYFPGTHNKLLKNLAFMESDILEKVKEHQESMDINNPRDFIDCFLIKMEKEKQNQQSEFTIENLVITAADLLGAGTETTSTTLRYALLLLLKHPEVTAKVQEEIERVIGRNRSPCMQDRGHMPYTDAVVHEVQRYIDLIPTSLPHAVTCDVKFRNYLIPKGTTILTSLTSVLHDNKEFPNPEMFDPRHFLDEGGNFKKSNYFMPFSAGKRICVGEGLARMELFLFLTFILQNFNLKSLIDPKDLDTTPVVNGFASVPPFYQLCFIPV
Chain of Cytochrome P450 3A4 (Homo sapiens) (P08684 whole entry, looked up): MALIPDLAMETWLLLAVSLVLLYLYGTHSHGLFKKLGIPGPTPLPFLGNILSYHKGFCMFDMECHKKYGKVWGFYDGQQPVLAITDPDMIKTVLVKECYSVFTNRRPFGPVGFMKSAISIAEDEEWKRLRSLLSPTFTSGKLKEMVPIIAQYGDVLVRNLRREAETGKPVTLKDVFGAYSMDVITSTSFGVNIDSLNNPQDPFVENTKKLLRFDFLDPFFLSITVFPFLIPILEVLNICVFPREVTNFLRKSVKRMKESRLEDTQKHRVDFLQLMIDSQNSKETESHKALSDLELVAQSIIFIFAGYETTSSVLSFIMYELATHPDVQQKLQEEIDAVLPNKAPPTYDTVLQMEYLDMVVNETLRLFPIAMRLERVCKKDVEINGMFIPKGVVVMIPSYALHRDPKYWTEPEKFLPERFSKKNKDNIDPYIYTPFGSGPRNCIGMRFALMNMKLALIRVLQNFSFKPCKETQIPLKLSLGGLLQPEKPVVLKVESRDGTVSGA
Chain of Voltage-gated inwardly rectifying potassium channel KCNH2 (Homo sapiens) (Q12809 whole entry, looked up): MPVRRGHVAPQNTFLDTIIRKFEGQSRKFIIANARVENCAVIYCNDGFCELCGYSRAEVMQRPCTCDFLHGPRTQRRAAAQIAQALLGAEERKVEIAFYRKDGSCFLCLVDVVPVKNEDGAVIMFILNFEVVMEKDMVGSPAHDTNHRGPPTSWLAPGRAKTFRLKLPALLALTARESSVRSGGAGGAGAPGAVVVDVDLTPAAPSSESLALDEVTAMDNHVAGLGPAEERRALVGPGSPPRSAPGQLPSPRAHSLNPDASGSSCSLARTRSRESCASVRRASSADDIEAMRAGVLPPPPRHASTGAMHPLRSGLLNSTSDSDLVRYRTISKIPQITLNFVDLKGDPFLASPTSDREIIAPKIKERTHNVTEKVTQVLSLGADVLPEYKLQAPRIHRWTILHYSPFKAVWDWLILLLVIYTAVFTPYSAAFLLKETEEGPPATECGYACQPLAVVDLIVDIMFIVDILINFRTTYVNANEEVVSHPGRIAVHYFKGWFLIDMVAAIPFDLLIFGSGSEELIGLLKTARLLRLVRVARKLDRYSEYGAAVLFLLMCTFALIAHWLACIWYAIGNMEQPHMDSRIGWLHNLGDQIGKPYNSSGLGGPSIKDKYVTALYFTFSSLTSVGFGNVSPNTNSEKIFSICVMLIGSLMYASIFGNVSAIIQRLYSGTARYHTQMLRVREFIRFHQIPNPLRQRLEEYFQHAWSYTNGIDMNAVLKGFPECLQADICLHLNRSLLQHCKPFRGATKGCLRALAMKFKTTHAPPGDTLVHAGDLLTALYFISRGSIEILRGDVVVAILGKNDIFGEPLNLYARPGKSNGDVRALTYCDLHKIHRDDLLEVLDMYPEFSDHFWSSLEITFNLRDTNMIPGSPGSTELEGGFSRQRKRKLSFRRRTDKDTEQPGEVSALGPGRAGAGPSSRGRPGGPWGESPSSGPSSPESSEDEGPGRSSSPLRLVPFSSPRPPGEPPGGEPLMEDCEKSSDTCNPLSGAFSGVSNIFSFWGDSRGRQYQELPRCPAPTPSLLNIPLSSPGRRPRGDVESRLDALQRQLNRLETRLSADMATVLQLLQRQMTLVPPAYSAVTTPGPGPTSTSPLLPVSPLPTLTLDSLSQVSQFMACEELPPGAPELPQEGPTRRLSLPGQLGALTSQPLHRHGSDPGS
Chain of Cytochrome P450 2D6 (Homo sapiens) (P10635 whole entry, looked up): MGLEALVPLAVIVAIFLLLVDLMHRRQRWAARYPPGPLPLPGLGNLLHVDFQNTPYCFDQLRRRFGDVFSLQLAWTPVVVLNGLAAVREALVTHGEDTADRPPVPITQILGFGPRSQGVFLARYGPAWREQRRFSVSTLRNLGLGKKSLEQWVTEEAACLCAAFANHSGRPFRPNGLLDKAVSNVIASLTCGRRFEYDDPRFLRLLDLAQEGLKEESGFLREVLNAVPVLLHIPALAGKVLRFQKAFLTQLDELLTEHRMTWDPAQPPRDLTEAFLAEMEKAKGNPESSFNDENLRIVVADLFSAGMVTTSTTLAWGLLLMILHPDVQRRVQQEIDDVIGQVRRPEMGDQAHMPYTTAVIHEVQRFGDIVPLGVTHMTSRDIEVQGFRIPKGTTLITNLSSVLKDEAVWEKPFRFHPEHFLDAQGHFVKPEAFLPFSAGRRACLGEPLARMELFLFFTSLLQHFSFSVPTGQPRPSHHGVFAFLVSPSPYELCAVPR
Chain of Cytochrome P450 2C9 (Homo sapiens) (P11712 whole entry, looked up): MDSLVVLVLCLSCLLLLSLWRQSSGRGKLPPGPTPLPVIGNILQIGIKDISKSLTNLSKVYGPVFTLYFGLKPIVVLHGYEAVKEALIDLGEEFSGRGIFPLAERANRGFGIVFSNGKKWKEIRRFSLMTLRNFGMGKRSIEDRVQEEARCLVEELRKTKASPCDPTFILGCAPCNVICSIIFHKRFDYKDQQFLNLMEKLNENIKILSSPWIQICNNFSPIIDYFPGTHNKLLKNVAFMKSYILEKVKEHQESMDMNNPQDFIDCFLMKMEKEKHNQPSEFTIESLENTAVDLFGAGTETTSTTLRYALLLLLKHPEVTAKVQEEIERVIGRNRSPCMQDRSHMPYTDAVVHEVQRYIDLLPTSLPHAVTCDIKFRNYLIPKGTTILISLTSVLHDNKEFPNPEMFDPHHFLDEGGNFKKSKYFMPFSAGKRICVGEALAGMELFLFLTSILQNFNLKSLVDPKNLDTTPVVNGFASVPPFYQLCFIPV
Chain of Nuclear receptor subfamily 1 group I member 2 (Homo sapiens) (O75469 whole entry, looked up): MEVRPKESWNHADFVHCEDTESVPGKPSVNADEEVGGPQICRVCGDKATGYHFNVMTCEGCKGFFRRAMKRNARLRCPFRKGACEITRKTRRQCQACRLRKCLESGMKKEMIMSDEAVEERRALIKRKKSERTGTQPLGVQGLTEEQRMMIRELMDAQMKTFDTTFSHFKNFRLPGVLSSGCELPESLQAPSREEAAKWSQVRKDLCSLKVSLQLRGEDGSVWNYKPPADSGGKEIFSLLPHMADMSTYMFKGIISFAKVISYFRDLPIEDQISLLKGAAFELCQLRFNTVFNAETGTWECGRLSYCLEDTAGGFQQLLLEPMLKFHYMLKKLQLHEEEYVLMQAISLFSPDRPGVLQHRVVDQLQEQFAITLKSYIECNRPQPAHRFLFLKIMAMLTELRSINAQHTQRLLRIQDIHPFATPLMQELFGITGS
Chain of Cytochrome P450 1A2 (Homo sapiens) (P05177 whole entry, looked up): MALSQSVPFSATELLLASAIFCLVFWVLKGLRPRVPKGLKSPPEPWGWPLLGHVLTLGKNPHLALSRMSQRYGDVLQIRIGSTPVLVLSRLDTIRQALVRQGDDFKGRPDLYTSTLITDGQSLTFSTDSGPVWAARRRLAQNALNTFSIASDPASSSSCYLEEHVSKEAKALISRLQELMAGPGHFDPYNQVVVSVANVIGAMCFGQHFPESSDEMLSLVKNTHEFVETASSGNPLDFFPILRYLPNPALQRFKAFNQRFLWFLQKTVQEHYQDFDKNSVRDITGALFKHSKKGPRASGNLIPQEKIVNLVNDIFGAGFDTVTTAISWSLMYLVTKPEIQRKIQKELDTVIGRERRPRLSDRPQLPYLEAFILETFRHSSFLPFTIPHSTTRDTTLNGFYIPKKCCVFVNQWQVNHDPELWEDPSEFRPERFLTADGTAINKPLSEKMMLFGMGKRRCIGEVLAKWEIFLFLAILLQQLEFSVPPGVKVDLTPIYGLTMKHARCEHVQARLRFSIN
Chain of Nuclear receptor subfamily 1 group I member 2 (Rattus norvegicus) (Q9R1A7 whole entry, looked up): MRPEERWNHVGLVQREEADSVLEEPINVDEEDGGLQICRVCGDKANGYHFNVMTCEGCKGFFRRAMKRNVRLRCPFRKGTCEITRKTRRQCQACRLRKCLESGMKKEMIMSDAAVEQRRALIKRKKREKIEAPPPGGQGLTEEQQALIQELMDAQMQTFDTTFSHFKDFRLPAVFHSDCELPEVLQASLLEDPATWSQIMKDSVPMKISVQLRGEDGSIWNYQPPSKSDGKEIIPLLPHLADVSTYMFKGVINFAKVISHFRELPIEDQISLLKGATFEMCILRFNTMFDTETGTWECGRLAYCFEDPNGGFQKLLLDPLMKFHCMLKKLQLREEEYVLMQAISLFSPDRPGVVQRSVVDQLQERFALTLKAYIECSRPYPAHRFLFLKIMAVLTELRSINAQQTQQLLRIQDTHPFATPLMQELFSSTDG

SMILES | Potency [1] | Potency [2] | Potency [3] | Potency [4] | Potency [5] | Potency [6] | Potency [7] | Potency [8] | Potency [9] | Potency [10] | Potency [11] | Potency [12] | max activation [13] [%] | Potency [14] | Potency [15]
CC(C)(C)c1ccc(C(=O)CCCN2CCC(OC(c3ccccc3)c3ccccc3)CC2)cc1 | 21.1 µM (active) | 29.8 µM (active) | 18.8 µM (active) | 21.1 µM (active) | 29.8 µM (active) | – | – | – | – | – | – | – | – | – | –
C=CC(=O)OCCn1c(=O)n(CCOC(=O)C=C)c(=O)n(CCOC(=O)C=C)c1=O | 27.3 µM (active) | 24.3 µM (active) | 4.33 µM (active) | 2.43 µM (active) | 27.3 µM (active) | 8.63 µM (active) | inactive | 2.83 µM (active) | 35.6 µM (active) | 39.9 µM (active) | 0.2 µM (active) | – | – | – | –
CCCCCOc1ccccc1/C(=C\SC)n1ccnc1 | 23.7 µM (active) | inactive | 16.8 µM (active) | inactive | inactive | 2.98 µM (active) | 4.36 µM (active) | 1.1 µM (active) | 5.49 µM (active) | 2.29 µM (active) | – | 15.1 µM (active) | – | – | –
O=C(Nc1cccc([N+](=O)[O-])c1)c1cc2ccccc2cc1O | 3.86 µM (active) | inactive | 4.33 µM (active) | inactive | 6.11 µM (active) | 6.11 µM (active) | 25.2 µM (active) | 79.6 µM (active) | – | – | – | inactive | – | – | –
NC(=O)CC[C@@H]1NC(=O)[C@H](Cc2ccccc2)NC(=O)[C@H](Cc2ccc(O)cc2)NC(=O)CCSSC[C@@H](C(=O)N2CCC[C@H]2C(=O)N[C@@H](CCCN=C(N)N)C(=O)NCC(N)=O)NC(=O)[C@H](CC(N)=O)NC1=O | inactive | inactive | inactive | inactive | inactive | inactive | inactive | inactive | inactive | – | inactive | inactive | -2.21 | inactive | inactive
O=C(O)c1c(Cl)cccc1Cl | inactive | inactive | inactive | inactive | inactive | inactive | inactive | 34.9 µM (active) | – | – | inactive | inactive | – | – | –
O=C1C=CC(=O)N1c1ccc(Cc2ccc(N3C(=O)C=CC3=O)cc2)cc1 | 61.1 µM (active) | inactive | 6.11 µM (active) | inactive | 68.6 µM (active) | 4.86 µM (active) | inactive | 7.96 µM (active) | 5.64 µM (active) | – | 35.6 µM (active) | 34.7 µM (active) | – | – | –
O=C(OCC(COC(=O)c1ccccc1)(COC(=O)c1ccccc1)COC(=O)c1ccccc1)c1ccccc1 | inactive | inactive | inactive | inactive | inactive | inactive | inactive | 3.55 µM (active) | 5.63 µM (active) | inactive | inactive | inactive | – | – | –
CC(=O)SC[C@@H](Cc1ccccc1)C(=O)NCC(=O)OCc1ccccc1 | inactive | inactive | inactive | inactive | inactive | inactive | 1.1 µM (active) | 0.617 µM (active) | – | – | – | inactive | – | – | inactive
CSc1ccc(C(=O)c2[nH]c(=O)[nH]c2C)cc1 | inactive | inactive | inactive | inactive | inactive | inactive | inactive | – | inactive | – | inactive | inactive | – | – | –
COc1cc(/C=C/C(=O)O[C@H]2CC[C@]34C[C@]35CC[C@]3(C)[C@@H]([C@H](C)CCC=C(C)C)CC[C@@]3(C)[C@@H]5CC[C@H]4C2(C)C)ccc1O | inactive | 15 µM (active) | inactive | inactive | inactive | inactive | inactive | inactive | inactive | – | inactive | inactive | – | inactive | inactive
Clc1ccc2nsnc2c1NC1=NCCN1 | inactive | inactive | inactive | inactive | inactive | inactive | 12.3 µM (active) | inactive | inactive | inactive | inactive | inactive | – | inactive | inactive
CCN(Cc1cccnc1)C(=O)c1cccc(Cl)c1[C@]1(C)C(=O)N(Cc2ccc(OC)cc2OC)c2ccc(Cl)cc21 | 25.5 µM (active) | inactive | 20.3 µM (active) | inactive | 45.4 µM (active) | 20.3 µM (active) | 18.7 µM (active) | 1.32 µM (active) | 1.87 µM (active) | – | 0.132 µM (active) | – | – | – | –
CCN(CC)CCNC(=O)c1c(C)[nH]c(/C=C2\C(=O)Nc3ccc(F)cc32)c1C | 11.9 µM (active) | 26.6 µM (active) | 13.3 µM (active) | inactive | 10.6 µM (active) | – | – | – | – | – | – | – | – | – | –
[Cl][Bi]([Cl])([c]1ccccc1)([c]1ccccc1)[c]1ccccc1 | 3.83 µM (active) | inactive | 3.05 µM (active) | inactive | 68.2 µM (active) | 0.483 µM (active) | 6.29 µM (active) | 0.445 µM (active) | 1.12 µM (active) | 19.9 µM (active) | 8.88 µM (active) | 13.7 µM (active) | – | – | –
N=C1C=CC(=C(c2ccc(N)cc2)c2ccc(N)cc2)C=C1 | 8.63 µM (active) | inactive | 12.2 µM (active) | inactive | 13.7 µM (active) | inactive | 6.33 µM (active) | 39.9 µM (active) | 39.9 µM (active) | 35.6 µM (active) | 12.6 µM (active) | inactive | – | – | –
